Bioassay records (PubChem BioAssay)
APEX1 inh: APE1 (human) endonuclease inhibition. hit rate 0.35% among 350,000. Potency, µM (titrated, usually from 65.8 µM), inactives show at the highest dose activity change, negative = inhibition, usual class: inhibitors. recombinant APE1, TAMRA/BHQ-2 abasic DNA cleavage fluorescence;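 further: plate controls were vehicle for no effect and reference inhibitor for full effect; nearly all actives have a fitted effect of over 55% in size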
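APE1 at 0.75 nM final was preincubated with compound 15 min at room temperature, then 50 nM double-stranded THF abasic-site substrate (5'-TAMRA/3'-BHQ-2) was added. Fluorescence (ex 525/em 598 nm) was read kinetically; third-minus-first read gave activity.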
RECQ1 inh: RECQ1 (human) helicase inhibition; hit rate 0.54% among 240,000; Potency, µM (titrated, usually from 57.3 µM), without a hit: at the top dose activity, negative = inhibition, most hits filed as inhibitors; P46063; AID 2549; RECQ1 DNA unwinding, red fluorescence kinetic read;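 further: plate controls were vehicle for no effect and no enzyme for full effect; nearly all actives have a fitted effect of over 30% in size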
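RECQ1T1 50 nM; forked duplex (20 bp + 30-nt ss tails) 200 nM, ATP 2 mM final; pH 8.0, 2 mM MgCl2, 2.5 ug/ml poly(dI-dC); 15 min compound preincubation; discontinuous kinetic read over 2 h at RT.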
KDM4E inh: blocks human JMJD2E demethylase activity. JMJD2E catalytic domain, FDH-coupled NADH fluorescence (FDH is formaldehyde dehydrogenase). hit rate 1.6% among 230,000. Potency, µM (highest dose often 57.1 µM), without a hit: at the highest dose activity change, negative = inhibition, actives largely listed as inhibitors; active means well fitted inhibition curve with a large enough effect, not every such curve was filed as active; inconclusive means small, poorly fitted or top-dose-only effect, or another doubt; inactive means no such curve, though single readings can be large or run the other way;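 further: 0% = wells with enzyme and -100% = buffer wells without enzyme; nearly all actives have a fitted effect of over 50% in size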
BLM helicase inh: blocks DNA unwinding by human BLM helicase | recombinant BLM DNA unwinding, fluorescence dequenching | Potency, µM (doses to about 56.1 µM), for the others: top-dose activity change, negative = inhibition, hits mostly inhibitors | AID 2528 | hit rate 0.2% among 350,000 | P54132;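 further: plate controls were vehicle for no effect and no enzyme for full effect; nearly all actives have a fitted effect of over 35% in size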
L3MBTL1 block: inhibitors of human L3MBTL1; Q9Y468; AlphaScreen L3MBTL1–H3K9me1 peptide binding; Potency, µM (highest dose often 57.1 µM), without a hit: at the top dose activity, negative = inhibition, most hits filed as inhibitors; hit rate 0.66% among 230,000; AID 485360; further: nearly all actives have a fitted effect of over 60% in size
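Displacement of a biotinylated histone H3(1-15) peptide monomethylated at Lys9 (75 nM) from L3MBTL1 (50 nM) was measured by AlphaScreen after a 30 min room-temperature compound incubation; cefsulodin titration served as intraplate control.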
GCN5L2 inh: inhibitors of human GCN5L2 histone acetyltransferase; hit rate 0.21% among 390,000; Potency, µM (top dose mostly 58.9 µM), inactives show top-dose activity change, negative = inhibition, usual class: inhibitors; GCN5L2 HAT assay, ThioGlo1 CoA-SH fluorescence
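Fluorescence readout, Ex340nm/Em540nm: ThioGlo1 (50uM final) reacts with free CoA thiol released as 20nM GCN5L2 acetylates H3(1-25) peptide (75uM) using acetyl-CoA (70uM). Compound and enzyme sat 15 min beforehand; 20 min room-temperature reaction.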
Numbers without * were called inactive; i = inactive; ? = inconclusive; · = no result shown; [ ] = remark or other dose. The sample as a whole holds a higher share of hits than the screen did. Unless noted, the call rests on the fitted dose curve; in most records, active means well fitted curve in the direction sought with a large enough effect; inconclusive means small, poorly fitted or top-dose-only effect, or another doubt; inactive means no such curve, though single readings can be large; an effect the other way counts as inactive or inconclusive. Unless noted, on the % scale 0 is the no-effect control and ±100 the full control effect; potency means the concentration at half of the fitted maximal effect.

SMILES	APEX1 inh	RECQ1 inh	KDM4E inh	BLM helicase inh	L3MBTL1 block	GCN5L2 inh
CCOC(=O)C1=C(C)N=C2c3ccccc3C(=O)C2C1c1ccc(C)cc1 (centres undefined)	-1%	-6%	32µM*	-15%	18%	?
COC(=O)C/C=C\[C@@H](C)[C@@H](/C=N\OC[C@@H](C)[C@H](OCc1ccccc1)C(C)C)NS(=O)(=O)c1ccc(C)cc1	4%[12.4 µM]	i[11.5 µM]	·	-7%[12.4 µM]	·	·
CCCN1CCC(=O)N(C(CSc2ccc(Br)cc2)CC(C)C)CC1 (centres undefined)	-2%	-1%	·	3%	·	·
O=C(O)COc1c(Cl)cc(/C=C2\NC(=O)NC2=O)cc1Br	3%	i	-18%	0%	1%	2%
O=C(c1cccc(-n2cccc2)c1)N1CCN(S(=O)(=O)c2ccccc2)CC1	1.5µM*	·	·	·	4.5µM*	?
CC(=O)Nc1ccc(NC(=O)CC2Nc3cccc4cccc(c34)NC2=O)cc1 (centres undefined)	-5%	-3%	-10%	-6%	-5%	18%
CC(C)C(=O)c1ccc(O)c(O)c1	7%	?	25µM*	0%	3%	-5%
CCN(CC)S(=O)(=O)c1ccc(/C=C/C(=O)OCC(=O)N(C(C)C)C(C)C)cc1	0%	4%	5%	-3%	1%	-13%
COc1ccc(-c2ccc3c(c2)c(-c2cccs2)c(-c2cc(OC)cc(OC)c2)n3C)cc1	-1%	·	·	·	-12%	20µM*
O=C(N/N=C\c1c(O)ccc2ccccc12)c1ccc(O)cc1	-19%	·	·	-17%	-5%	-3%
Cc1ccc2[nH]c(=O)c(C(c3nnnn3C(C)(C)C)N(Cc3ccco3)CC3CCCO3)cc2c1 (centres undefined)	-3%	i	?	1%	8%	-2%
O=C(Cc1c(O)c2ccccc2oc1=O)c1ccc(C(F)(F)F)cc1	31%	·	·	-5%	·	6%
O=C(O)c1ccc(CSc2nnnn2-c2ccc(F)cc2)cc1	17%	·	·	-8%	·	-2%
O=C(N/N=C/c1ccc(O)cc1O)C(=O)N/N=C/c1ccc(O)cc1O	-22%	·	·	-10%	0.71µM*	1%
O=C1CNC(=S)N1CCc1ccc(O)c(O)c1	?	-2%	13µM*	-3%	·	-1%
O=C(NCc1ccc(/C=c2\sc3n(c2=O)CCN=3)o1)C(=O)Nc1ccccc1	17%	25%	19%	3%	25µM*	-14%
CCOc1ccc(-n2c(SCC)nc3c(c2=O)SCC3)cc1	-2%	7%	6%	-2%	1%	-5%
O=C(CNC(=O)c1ccc(Br)o1)NCc1ccc(Cl)cc1Cl	13µM*	·	·	-5%	·	-1%
O=C1C(=O)c2ccc(-c3ccccc3)cc2-c2ccccc21	1%	-7%	-1%	8.9µM*	?	-6%
CCCCCCCCOc1ccc(C(=O)O)cc1	29%	-10%	·	·	-12%	-19%
O=[N+]([O-])c1cc(Cl)c2cccnc2c1O	-12%	i	13µM*	1%	32µM*	-5%
CCOc1ccc(NC(=S)Nc2ccc3nsnc3c2)cc1	6%	1%	3%	4µM*	-20%	-19%
CCCCn1c(NC(C)=O)c(C#N)c2nc3ccccc3nc21	-1%	-6%	-1%	-5%	-3%	?
O=C(/C=C/c1ccc(O)cc1)c1ccccc1O	0%	0%	?	-10%	·	-27%
Cc1cccc2cc(CN(Cc3ccco3)C(c3nnnn3CCc3ccccc3)C(C)C)c(=O)[nH]c12 (centres undefined)	-2%	-7%	18µM*	-9%	-12%	-8%
SMILES	APEX1 inh	RECQ1 inh	KDM4E inh	BLM helicase inh	L3MBTL1 block	GCN5L2 inh
O=Cc1ccc(-n2cncn2)cc1	?	i	7.1µM*	-1%	·	-7%
Cc1ccc(O)c(N=NC2=C(O)CC(C)(C)CC2=O)c1	-10%	10%	0.56µM*	-6%	28µM*	-8%
CCOC(=O)c1c(C)oc2c1c(CN1CCN(C(=O)OCC)CC1)c(O)c1ccccc12	-4%	-11%	25µM*	-9%	-15%	-9%
C[C@@H](C(=O)Nc1ccc2ccccc2c1)[C@H]1C[C@]1(C)[C@H](NS(=O)(=O)c1ccc2ccccc2c1)c1ccccc1	15%	i	?	-3%	·	·
Cc1ccc(C)c(-n2sc3ccc(F)cc3c2=O)c1	17%	·	·	·	-3%	3.5µM*
COC(=O)C/C=C/C(C)C(OCc1cccc(-c2ccccc2)c1)C1CCCCC1 (centres undefined)	17%[12.4 µM]	i[11.5 µM]	·	-9%[12.4 µM]	·	·
CCOc1cc(/C=C2/SC(=S)N(Cc3ccccc3)C2=O)ccc1O	6%	·	·	-19%	·	-13%
Cn1c(=O)c(NC2CCCCC2)c2c3c(cccc31)C(=O)c1ccccc1-2	1%	i	-6%	1%	37%	-5%
O=C(NN=C1CCN(Cc2ccccc2)CC1)c1cc2ccccc2cc1O	-2%	-8%	28µM*	-23%	-8%	-14%
CCC1=C(OC(=O)N(CC)CC)N2C(=O)OC(=NCCOC)[C@]2(C)[C@H]2C1=CC[C@H]1C(=O)NC(=O)[C@H]12	-9%	i	-3%	0%	·	·
COc1cc(C(=O)O[C@@H]2CC3CC[C@]2(C)C3(C)C)ccc1O	-9%	1%	·	-16%	·	-11%
COc1cc(C(C#N)N2N=C(c3ccccc3)CC2c2ccccc2)ccc1O (centres undefined)	-2%	i	-25%	0%	12%	-4%
CCCCc1cc2c(cn1)=C(OC(=O)c1ccc(Cl)nc1)C(C)(OC(=O)CC)C(=O)C=2 (centres undefined)	-3%[12.4 µM]	8%[11.5 µM]	-4%[11.4 µM]	-9%[12.4 µM]	·	·
O=c1cc(-c2ccccc2)oc2cc(O[C@@H]3O[C@H](CO)[C@@H](O)[C@H](O)[C@H]3O)c(O)c(O)c12	?	0%	13µM*	2%	·	·
Cc1oc(-c2ccc(Cl)cc2)cc1-c1nn2c(-c3ccco3)nnc2s1	?	32µM*	-13%	-22%	-12%	-14%
O=C(SCC(O)C(O)CS)c1cccs1 (centres undefined)	18%	i	-6%	-4%	·	?
Cc1c(/C=C(\C#N)C(=O)Nc2cccc(Cl)c2)c2ccccc2n1Cc1ccccc1	·	·	·	-7%	·	-4%
COc1cc(/C=N/Nc2nc(C)nc3c2cnn3-c2ccccc2)ccc1O	-6%	-17%	?	-21%	1%	-18%
CCOc1cc(CNc2ccc(O)cc2)ccc1OCc1ccc(Cl)cc1Cl	?	-15%	4.5µM*	?	?	-15%
CCN(CC)[C@@H](C)CN1c2ccccc2Sc2ccccc21	·	-6%[25.9 µM]	7.9µM*	-13%[21.4 µM]	·	-19%[21.4 µM]
C=CCN=c1scc(-c2ccco2)n1/N=C/c1ccc(O)c(O)c1O	?	-10%	11µM*	-27%	18µM*	-25%
CN1CCN(C(=O)C2=C[C@H](c3csc4ccccc34)C[C@H](OCCCCO)O2)CC1	-1%	i	22µM*	-1%	8%	-4%
